Results published in PubChem BioAssay (EPA / NIEHS).
Inconclusive results are not listed. Activity calls are given as the source filed them. How the source made its calls, unless noted: active means hit-call score of the fitted dose curve at least 0.9, where 1 is the maximum; inconclusive means response in the unintended direction; inactive means score below 0.9.

Assays:
PGR (gene 5241) [1] = biological target: PGR (gene 5241) (UniProt P06401); test: TOX21_PR_BLA_Followup_Antagonist_ratio: Tox21 HEK293 Progesterone Receptor (PR) Antagonism Beta-lactamase Follow-Up Assay, Ratio (AID 2283934)
Chain of PGR (gene 5241) (P06401 whole entry, looked up, the tested form may be a part): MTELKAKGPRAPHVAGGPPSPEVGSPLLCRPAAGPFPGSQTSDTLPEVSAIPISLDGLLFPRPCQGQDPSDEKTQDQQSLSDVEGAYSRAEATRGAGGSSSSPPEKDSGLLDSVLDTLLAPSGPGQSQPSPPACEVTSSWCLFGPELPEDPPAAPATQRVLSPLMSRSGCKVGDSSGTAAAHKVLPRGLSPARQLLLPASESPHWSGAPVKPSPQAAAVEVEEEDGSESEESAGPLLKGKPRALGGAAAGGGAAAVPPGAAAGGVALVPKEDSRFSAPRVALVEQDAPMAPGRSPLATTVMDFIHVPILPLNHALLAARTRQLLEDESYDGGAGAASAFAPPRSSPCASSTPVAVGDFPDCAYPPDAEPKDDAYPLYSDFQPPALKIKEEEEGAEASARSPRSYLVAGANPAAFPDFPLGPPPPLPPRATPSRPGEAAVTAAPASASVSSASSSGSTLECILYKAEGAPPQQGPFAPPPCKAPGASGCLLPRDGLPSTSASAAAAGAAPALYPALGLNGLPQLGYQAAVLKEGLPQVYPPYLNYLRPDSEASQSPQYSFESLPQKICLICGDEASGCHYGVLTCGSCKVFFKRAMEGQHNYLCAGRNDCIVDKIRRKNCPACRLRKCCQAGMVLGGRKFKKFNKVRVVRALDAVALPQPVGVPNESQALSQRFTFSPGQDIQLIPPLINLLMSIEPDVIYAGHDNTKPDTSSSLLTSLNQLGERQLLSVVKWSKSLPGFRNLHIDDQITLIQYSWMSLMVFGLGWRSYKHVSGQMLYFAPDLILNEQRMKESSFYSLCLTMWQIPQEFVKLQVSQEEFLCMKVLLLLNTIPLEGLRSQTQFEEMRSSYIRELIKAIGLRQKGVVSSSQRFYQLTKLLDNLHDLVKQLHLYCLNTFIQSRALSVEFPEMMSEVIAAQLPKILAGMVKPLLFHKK
In short: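 Read-out: blue/green beta-lactamase FRET ratio (cleaved ch2 over uncleaved ch1), fitted relative to DMSO baseline. Cells: PR-UAS-bla HEK293T, GAL4-UAS reporter, stimulated with 1 nM R5020 final; 16 hr compound exposure, 37C.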

[2] = TOX21_PR_BLA_Followup_Agonist_viability: Viability Assessment in the Tox21 HEK293 Progesterone Receptor (PR) Agonism Beta-lactamase Follow-Up Assay (AID 2283935);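 further: signal loss means lower viability so actives are cytotoxic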
In short: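 Luminescent ATP quantitation (CellTiter-Glo, 30 min, room temperature) in the same wells as the beta-lactamase read, on PR-UAS-bla HEK293T cells exposed to compound for 16 hr at 37C in 2% charcoal-stripped serum.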

[3] = TOX21_PR_BLA_Followup_Antagonist_viability: Viability Assessment in the Tox21 HEK293 Progesterone Receptor (PR) Antagonism Beta-lactamase Follow-Up Assay (AID 2283936);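 further: cells exposed to compound with R5020 agonist for 16 h; hits lower the luminescence signal meaning cytotoxicity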
In short: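 PR-UAS-bla HEK293T cells in medium with 2% charcoal-stripped FBS were treated with compounds plus R5020 for 16 hr at 37C. After the beta-lactamase read, CellTiter-Glo was added to the same wells and luminescence read after 30 min at room temperature.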

PGR (gene 5241) [4] = biological target: PGR (gene 5241) (UniProt P06401); test: TOX21_PR_LUC_Followup_Antagonist: Tox21 HEK293 Progesterone Receptor (PR) Antagonism Luciferase Follow-Up Assay (AID 2283938);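 further: curve fitted upward as signal gain over DMSO baseline despite antagonist label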
In short: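 Luminescence from ONE-Glo reagent, measured after 30 min at room temperature, served as readout. Cells (HEK293 carrying PR-A-luc) had been treated 16 h at 37C with DMSO-dissolved compounds. Activity was fitted against DMSO controls.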

[5] = TOX21_PR_LUC_Followup_Antagonist_viability: Viability Assessment in the Tox21 HEK293 Progesterone Receptor (PR) Antagonism Luciferase Follow-Up Assay (AID 2283940)
In short: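 Read-out: CellTiter-Glo ATP luminescence, loss of signal taken as reduced viability. Cells: HEK293-PR-A-luc, 3,000/well, 5 h settling, then 16 h compound exposure at 37C, 0% CO2.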

[6] = TOX21_PR_LUC_Followup_Agonist_viability: Viability Assessment in the Tox21 HEK293 Progesterone Receptor (PR) Agonism Luciferase Follow-Up Assay (AID 2283941);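 further: loss of signal means cytotoxicity so actives lower viability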
In short: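 Cytotoxicity counter-screen: ATP content by CellTiter-Glo luminescence, loss of signal = reduced viability. HEK293-PR-A-luc, 3,000 cells/well, compound exposure 16 h, 37C.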

PGR (gene 5241) [7] = biological target: PGR (gene 5241) (UniProt P06401); test: TOX21_PR_BLA_Followup_Agonist_ratio: Tox21 HEK293 Progesterone Receptor (PR) Agonism Beta-lactamase Follow-Up Assay, Ratio (AID 2283933)
In short: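 Read-out: ratio of cleaved (ch2) to uncleaved (ch1) beta-lactamase substrate fluorescence, gain-of-signal relative to DMSO baseline. Cells: PR-UAS-bla HEK293T, 2% charcoal-stripped FBS; compound exposure 16 hr, 37C; substrate 2 hr, RT.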

PGR (gene 5241) [8] = biological target: PGR (gene 5241) (UniProt P06401); test: TOX21_PR_LUC_Followup_Agonist: Tox21 HEK293 Progesterone Receptor (PR) Agonism Luciferase Follow-Up Assay (AID 2283937; active means hit-call score of the fitted dose curve at least 0.9, where 1 is the maximum; inactive means score below 0.9)
In short: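 Luminescence read-out (ONE-Glo, 30 min at room temperature) of PR-driven luciferase in HEK293-PR-A-luc cells after 16 h compound exposure at 37C; gain of signal fitted relative to DMSO baseline.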

[9] = CEETOX_H295R_ESTRADIOL_noMTC: CeeTox H295R High-throughput Steroidogenesis Assay for Estradiol, maximum tolerated concentration (MTC) filtered results only (AID 2283919; active means hit-call score of the fitted dose curve at least 0.9, where 1 is the maximum; inactive means score below 0.9); details: actives raise or lower the signal
In short: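 Readout: dansyl-derivatized estradiol quantified by LC-MS/MS in medium from H295R cells dosed 48 h (0.1% DMSO) following 48 h forskolin (10 uM) prestimulation. Gain or loss of signal fitted against DMSO; no MTC filtering applied.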

[10] = CEETOX_H295R_PROG_noMTC: CeeTox H295R High-throughput Steroidogenesis Assay for Progesterone (PROG), maximum tolerated concentration (MTC) filtered results only (AID 2283920; active means hit-call score of the fitted dose curve at least 0.9, where 1 is the maximum; inactive means score below 0.9); details: actives raise or lower the signal
In short: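 Progesterone synthesis in the human adrenal line H295R is measured by HPLC-MS/MS after 48 h chemical exposure following 48 h forskolin (10 uM) stimulation. Activity in either direction is fitted relative to DMSO.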

[11] = CEETOX_H295R_ESTRONE_noMTC: CeeTox H295R High-throughput Steroidogenesis Assay for Estrone, maximum tolerated concentration (MTC) filtered results only (AID 2283921; active means hit-call score of the fitted dose curve at least 0.9, where 1 is the maximum; inactive means score below 0.9); details: actives raise or lower the signal
In short: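 Estrone in spent medium, quantified by tandem MS following dansyl chloride derivatization, after 48 h chemical exposure (0.1% DMSO) of forskolin-prestimulated (10 uM, 48 h) H295R cells; concentrations not MTC-filtered, bidirectional fit against DMSO.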

[12] = biological target: Thyroid hormone receptor alpha (Rattus norvegicus) + Thyroid hormone receptor beta (Rattus norvegicus) (UniProt P18113+P63059); test: TOX21_TR_LUC_GH3_Agonist_Followup: Tox21 GH3 Thyroid Hormone Receptor Agonism Luciferase Follow-Up Assay (AID 2283939)
Chain of Thyroid hormone receptor alpha (Rattus norvegicus) + Thyroid hormone receptor beta (Rattus norvegicus) (P63059 whole entry, looked up): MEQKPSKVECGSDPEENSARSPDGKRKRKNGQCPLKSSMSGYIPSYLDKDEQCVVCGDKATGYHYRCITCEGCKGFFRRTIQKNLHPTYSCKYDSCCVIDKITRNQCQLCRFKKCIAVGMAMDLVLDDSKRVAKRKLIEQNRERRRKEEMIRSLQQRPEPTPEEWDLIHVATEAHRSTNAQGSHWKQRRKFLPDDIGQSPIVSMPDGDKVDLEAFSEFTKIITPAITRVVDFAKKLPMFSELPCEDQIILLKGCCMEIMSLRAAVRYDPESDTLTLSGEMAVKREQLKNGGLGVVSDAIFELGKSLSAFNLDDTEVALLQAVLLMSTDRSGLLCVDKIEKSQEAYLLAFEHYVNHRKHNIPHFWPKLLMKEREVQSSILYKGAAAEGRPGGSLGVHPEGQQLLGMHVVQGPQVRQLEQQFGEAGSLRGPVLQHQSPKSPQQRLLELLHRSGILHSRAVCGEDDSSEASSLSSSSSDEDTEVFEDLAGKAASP
Chain of Thyroid hormone receptor alpha (Rattus norvegicus) + Thyroid hormone receptor beta (Rattus norvegicus) (P18113 whole entry, looked up): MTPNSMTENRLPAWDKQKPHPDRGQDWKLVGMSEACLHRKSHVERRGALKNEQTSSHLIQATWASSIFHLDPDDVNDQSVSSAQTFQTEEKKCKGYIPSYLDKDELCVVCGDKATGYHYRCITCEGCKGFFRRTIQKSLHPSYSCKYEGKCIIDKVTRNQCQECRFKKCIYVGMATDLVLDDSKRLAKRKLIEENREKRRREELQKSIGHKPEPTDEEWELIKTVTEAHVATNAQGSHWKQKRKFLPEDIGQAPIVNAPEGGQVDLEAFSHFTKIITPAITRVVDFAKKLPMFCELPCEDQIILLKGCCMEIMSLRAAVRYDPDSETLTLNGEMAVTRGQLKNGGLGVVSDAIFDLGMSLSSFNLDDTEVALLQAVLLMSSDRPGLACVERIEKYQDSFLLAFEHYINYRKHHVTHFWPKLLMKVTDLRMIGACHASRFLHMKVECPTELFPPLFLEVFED
In short: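 Agonist-mode confirmatory run: 15 concentrations (5 nM to 92 uM final) on GH3 rat pituitary cells, 24 h at 37C/5% CO2, T3 as positive control. Luminescence read with ONE-Glo after 30 min.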

THRA (gene 7067) = THRA (gene 7067) (UniProt P10827); test: TOX21_TRA_COA_Agonist_Followup_ratio: Tox21 Thyroid Hormone Receptor alpha Agonism through Coactivator Recruitment Follow-Up Assay, Ratio (AID 2283948; active means hit-call score of the fitted dose curve at least 0.9, where 1 is the maximum; inactive means score below 0.9)
Chain of THRA (gene 7067) (P10827 whole entry, looked up, the tested form may be a part): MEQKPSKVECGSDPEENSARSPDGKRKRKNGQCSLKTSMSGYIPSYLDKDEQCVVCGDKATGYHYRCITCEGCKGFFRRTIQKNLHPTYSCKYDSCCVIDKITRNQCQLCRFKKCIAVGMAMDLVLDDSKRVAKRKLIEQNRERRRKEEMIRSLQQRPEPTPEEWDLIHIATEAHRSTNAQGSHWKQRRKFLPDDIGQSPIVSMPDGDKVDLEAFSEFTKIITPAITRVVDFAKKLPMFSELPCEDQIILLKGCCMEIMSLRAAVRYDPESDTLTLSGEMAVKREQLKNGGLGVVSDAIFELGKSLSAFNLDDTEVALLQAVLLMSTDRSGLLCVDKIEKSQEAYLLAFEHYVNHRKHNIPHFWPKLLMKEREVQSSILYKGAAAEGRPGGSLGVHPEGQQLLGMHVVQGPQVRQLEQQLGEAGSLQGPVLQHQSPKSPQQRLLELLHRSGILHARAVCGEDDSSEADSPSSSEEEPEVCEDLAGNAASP
In short: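 GST-TRa LBD 2.5 nM + 0.10% BSA + cpd; add fluorescein-SRC-2 200 nM, Tb-anti-GST 2 nM. TR-FRET ex 340, em 520/495 ratio. Norm: DMSO 0%, T3 100%; gain-of-signal fit.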

THRB (gene 7068) [13] = biological target: THRB (gene 7068) (UniProt P10828); test: TOX21_TRB_BLA_Agonist_Followup_ratio: Tox21 Thyroid Hormone Receptor beta Agonism Beta-lactamase (BLA) Follow-Up Assay, Ratio (AID 2283954)
Chain of THRB (gene 7068) (P10828 whole entry, looked up, the tested form may be a part): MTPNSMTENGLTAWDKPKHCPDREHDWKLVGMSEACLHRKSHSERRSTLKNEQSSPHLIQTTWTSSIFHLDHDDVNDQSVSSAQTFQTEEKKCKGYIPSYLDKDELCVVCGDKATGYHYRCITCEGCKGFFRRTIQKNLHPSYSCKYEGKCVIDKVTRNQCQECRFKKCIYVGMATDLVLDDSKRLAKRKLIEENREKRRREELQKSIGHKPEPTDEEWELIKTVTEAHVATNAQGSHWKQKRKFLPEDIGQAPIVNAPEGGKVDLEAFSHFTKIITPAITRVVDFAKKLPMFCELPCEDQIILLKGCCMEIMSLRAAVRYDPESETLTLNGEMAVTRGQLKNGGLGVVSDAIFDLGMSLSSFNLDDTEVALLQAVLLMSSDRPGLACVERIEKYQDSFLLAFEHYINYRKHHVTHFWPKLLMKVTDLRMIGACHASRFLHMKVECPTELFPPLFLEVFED
In short: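 Agonist mode: compounds (11-point, triplicate) incubated 18 h with HEK293T cells carrying GAL4-DBD/human TRβ-LBD and UAS-β-lactamase. Blue/green (460/530 nm) FRET ratio read after 2 h CCF4-AM loading; CellTiter-Glo viability run in the same plates.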

THRB (gene 7068) [14] = biological target: THRB (gene 7068) (UniProt P10828); test: TOX21_TRB_COA_Agonist_Followup_ratio: Tox21 Thyroid Hormone Receptor beta Agonism through Coactivator Recruitment Follow-Up Assay, Ratio (AID 2283963; active means hit-call score of the fitted dose curve at least 0.9, where 1 is the maximum; inactive means score below 0.9)
In short: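 First, the GST-fused TRβ ligand-binding domain (5.0 nM) was incubated with test compound in 0.10% BSA. Next, fluorescein-tagged SRC-2 peptide (200 nM) and terbium anti-GST antibody (2 nM) were added. Finally, TR-FRET emission ratios were normalized against DMSO and T3 controls.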

Q: What does the source list for `CCCOC(=O)c1c(Cl)c(Cl)c(Cl)c(Cl)c1C(=O)OCCC`?
A: AC50 (PGR (gene 5241) [1]): 9.87 µM (active); outcome [2]: inactive; outcome [3]: inactive; AC50 (PGR (gene 5241) [4]): 21.2 µM (active); outcome [5]: inactive; outcome [6]: inactive

Q: What does the source list for `C=C1CC[C@H](O)C/C1=C/C=C1\CCC[C@]2(C)[C@@H]([C@H](C)/C=C/[C@H](C)C(C)C)CC[C@@H]12`?
A: outcome (PGR (gene 5241) [1]): inactive; outcome [3]: inactive; outcome (PGR (gene 5241) [4]): inactive; outcome [5]: inactive

Q: With `O=C(Nc1ccc2c(c1)Cc1ccccc1-2)C(F)(F)F` as the compound, how does the outcome (PGR (gene 5241) [7]) read?
A: inactive

Q: And the AC50 (PGR (gene 5241) [1])?
A: 19.6 µM (active)

Q: What about the outcome [2] of the same compound?
A: inactive

Q: What about the outcome [3] of the same compound?
A: inactive

Q: What about the outcome (PGR (gene 5241) [8]) of the same compound?
A: inactive

Q: And the AC50 (PGR (gene 5241) [4])?
A: 62.9 µM (active)

Q: What about the outcome [5] of the same compound?
A: inactive

Q: And the outcome [6]?
A: inactive

Q: Which outcome [9] does the source give for `O=C(Nc1ccc2c(O)c(N=Nc3ccc(N=Nc4ccc(S(=O)(=O)O)cc4)cc3)c(S(=O)(=O)O)cc2c1)c1ccccc1` here?
A: inactive

Q: What about the outcome [10] of the same compound?
A: inactive

Q: What about the outcome [11] of the same compound?
A: inactive

Q: With `CCOC(=O)C(C#N)=C(c1ccccc1)c1ccccc1` as the compound, how does the AC50 (PGR (gene 5241) [1]) read?
A: 15.2 µM (active)

Q: And the outcome [2]?
A: inactive

Q: What about the outcome [3] of the same compound?
A: inactive

Q: And the AC50 (PGR (gene 5241) [4])?
A: 23 µM (active)

Q: What about the outcome [5] of the same compound?
A: inactive

Q: What about the outcome [6] of the same compound?
A: inactive

Q: Which results are given for `C[C@H](CCC(=O)NCC(=O)O)[C@H]1CC[C@H]2[C@@H]3[C@H](O)C[C@@H]4C[C@H](O)CC[C@]4(C)[C@H]3C[C@H](O)[C@]12C`?
A: outcome [12]: inactive; outcome (THRA (gene 7067)): inactive; outcome (THRB (gene 7068) [13]): inactive; outcome (THRB (gene 7068) [14]): inactive

Q: For `C=C[Si]1(C)O[Si](C)(C=C)O[Si](C)(C=C)O[Si](C)(C=C)O1` (configuration not stated), which outcome [10] is on record?
A: inactive
